Shiga inhibitor: A qHTS for Small Molecule Inhibitors of Shiga Toxin. 290,000 compounds, 9.2% hits. Vero cells, Shiga toxin protein synthesis inhibition reporter. inhibition, % at 38.7 µM; in the data active means inhibition mostly above about 28%, no sharp cut-off; inactive means mostly below about 43%; further: 0% is about no effect
Pf growth 96h: Primary qHTS for delayed death inhibitors of the malarial parasite plastid, 96 hour incubation; Potency, µM (series often up to 28.7 µM), for the others: at the highest dose activity change, negative = inhibition, usual class: inhibitors; P. falciparum luciferase reporter growth, 96 h; 320,000 compounds, 6.9% hits; AID 504834, 2011; further: potency means the concentration at half of the fitted maximal effect; on the % scale 0 is the no-effect control and ±100 the full control effect
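Erythrocytes infected with luciferase-expressing P. falciparum were dispensed at 2% hematocrit and 0.05% parasitemia (final), then incubated with compounds 96 hours at 37 C in 5% CO2. Luminescence after detection reagent addition reported growth.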
Pf growth 48h: Primary qHTS for delayed death inhibitors of the malarial parasite plastid, 48 hour incubation; 310,000 compounds, 5.9% hits; AID 504832, 2011; Potency, µM (top dose mostly 28.7 µM), without a hit: at the highest dose activity change, negative = inhibition, hits mostly inhibitors; P. falciparum luciferase growth in erythrocytes, 48 h; further: potency means the concentration at half of the fitted maximal effect; on the % scale 0 is the no-effect control and ±100 the full control effect
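Compounds are pin-transferred into medium, infected erythrocytes (2% hematocrit, 0.1% parasitemia final) are added, and plates sit one parasite generation at 37 C in 5% CO2. Detection reagent is then added and luminescence measured.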
Cycloheximide cs: Cycloheximide Counterscreen for Small Molecule Inhibitors of Shiga Toxin; max response, %; 300,000 compounds, 12% hits; cell reporter, cycloheximide protein synthesis inhibition counterscreen; in the data active means max response mostly above about 13%, no sharp cut-off; inactive means mostly below about 14%; further: read at 38.3 µM for the half of the compounds with a filed dose; 0% is about no effect
HCMV inh: qHTS Assay for inhibitors of the human cytomegalovirus (HCMV) | activity change, negative = inhibition, % at 57.5 µM | 410,000 compounds, 4.5% hits | HFF cells, HCMV-luciferase reporter, 72 h; active compounds read low; in the data active means activity change below about -60%; inconclusive means no clear call, values can overlap the other calls; inactive means above about -39%; further: on the % scale 0 is the no-effect control and ±100 the full control effect
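Steps: HFFs plated, 16 h 37C; compounds added; HCMV-luciferase added to MOI 1 PFU/cell; 72 h 37C; OneGlo reagent, 5 min room temperature; luminescence read, normalized to controls.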
HCV inhibitor: qHTS Assay for Inhibitors of Hepatitis C Virus (HCV); Huh7.5.1 HCVcc-Cre infection, luciferase reporter, 44 h; Potency, µM (doses to about 41.8 µM), for inactives: top-dose activity change, negative = inhibition, hits mostly inhibitors; 340,000 compounds, 3.4% hits; AID 651820, 2012; further: potency means the concentration at half of the fitted maximal effect; on the % scale 0 is the no-effect control and ±100 the full control effect
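A cell-based infection assay in which seeded cells (1,000 per well) receive test compound after 4 h, are inoculated with HCVcc-Cre at approximately 0.5 moi, and are incubated 44 h before luminescence detection.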
* marks the source's active call; other numbers are inactive results; ? = inconclusive; . = no result given; + = active, no number; [ ] = dose if it differs, or a comment. Compounds with a hit are over-represented: about 21% of the library has one in this group of screens. Unless noted, the call rests on the fitted dose curve; in most records, active means well fitted inhibition curve with a large enough effect; inconclusive means small, poorly fitted or top-dose-only effect, or another doubt; inactive means no such curve, though single readings can be large or run the other way.

SMILES | Shiga inhibitor | Pf growth 96h | Pf growth 48h | Cycloheximide cs | HCMV inh | HCV inhibitor
COc1ccc(NC(=S)N2CCc3ccccc3C2)cc1OC | 49* | 0% | 18% | 10 | -1 | 4%
Cc1nn2cnc3sc4c(c3c2nc1=O)CCCC4 | 4 | ? | -17% | -2 | -40 | -2%
COc1cccc(-c2ncc3ccccc3c2COC(=O)c2cccc(Br)c2)c1 | . | 4.7µM* | ? | . | -4 | ?
Cc1onc(-c2ccccc2)c1C(=O)N1CCN(S(=O)(=O)c2ccc(OC(F)(F)F)cc2)CC1 | 3 | ? | 10% | -3 | 3 | 17%
Cc1nc(CN2CCCCC2)c(O)c(=O)[nH]1 | . | . | . | . | -24 | 27%
Cc1ccc(N(C)S(=O)(=O)c2ccc3[nH]cc(C(=O)O)c(=O)c3c2)cc1C | . | . | . | . | 100 | .
Cc1cc(N2CCN(c3ccc(F)cc3)CC2)nc(-c2ccccc2)n1 | 16 | 5% | ? | -1 | ? | 10µM*
COc1ccccc1NC(=O)C1CCC(CNc2c(N3CCCCC3)c(=O)c2=O)CC1 (stereo not drawn) | -4 | 0% | 34% | -1 | 0 | -6%
Cc1ccc(NC(=O)CCc2nnc3n(C)c(=O)c4sccc4n23)cc1C | . | . | . | . | 2 | .
C=CCn1c(C)cc(C(=O)COC(=O)[C@@H](NC(=O)c2ccccc2Cl)C(C)C)c1C | 19* | 2% | -13% | 40* | -21 | 26%
CCCc1c(C(=O)N/N=C/c2ccc(OCc3ccc(F)cc3)cc2)nnn1-c1nonc1N | . | . | . | . | -8 | .
Cc1ccccc1NC(=O)N1CCC(NC(=O)C2CCCCC2)CC1 | 0 | -3% | -4% | 1 | -8 | -5%
COc1ccc(C(=S)N2CCOCC2)cc1OC(=O)c1ccccc1 | 54 | -4% | 10% | 0 | 29 | 6%
O=C(NN=Cc1cccc(O)c1O)c1ccccc1 | . | . | . | . | -94* | .
CN(CCCNC(=O)CSc1cc(=O)n(C)c2ccc(Cl)cc12)Cc1ccccc1 | 3 | -6% | -7% | -1 | 215 | ?
Cc1ccc(S(=O)(=O)NC2=NCN(CC(=O)O)CN2)cc1 | -8 | 30% | 11% | -3 | 11 | 5%
Cc1cc(C)c(NC(=O)CN2C(=O)NC3(CCCc4ccccc43)C2=O)c(Cl)c1 (stereo not drawn) | . | -27% | ? | . | -16 | 1%
COC(=O)N(C)C[C@H]1OCc2cnnn2CCCC(=O)N([C@@H](C)CO)C[C@H]1C | . | . | . | . | -4 | .
Cc1cc(N2CCN(c3ccccc3)CC2)n2c(n1)nc1ccccc12 | -19 | ? | 5.9µM* | -6 | ? | 2%
CN(C)CC/C=C1/c2cc(F)ccc2Sc2ccc(Cl)cc21 | . | . | . | . | -8 | ?
O=C(NC(=S)Nc1ccc2c(c1)OCO2)c1ccc(Cl)cc1 | 108* | 90% | 239% | 76* | 63 | 17%
Fc1ccccc1NC(=S)N1CCCCC1 | 4 | 60% | 22% | -1 | 0 | 19%
NC(=O)CNC(=O)[C@@H]1CC2(CC(c3cccc([N+](=O)[O-])c3)=NO2)CN1C(=O)c1ccccc1 (stereo partly drawn) | 16 | ? | 3% | 12 | -9 | 13%
Cc1ccc2nc(-c3ccc(NC(=O)CSc4nccc(=O)[nH]4)cc3)sc2c1 | 117* | 87% | 70% | 37* | 27 | 8%
Cc1ccc(-c2nc(-c3ccncc3)no2)cc1 | 72* | 111% | 85% | 52* | 64 | ?
SMILES | Shiga inhibitor | Pf growth 96h | Pf growth 48h | Cycloheximide cs | HCMV inh | HCV inhibitor
CCN1C(=O)[C@@H]2[C@@H](c3ccc(SC4CCCCC4)cc3)N3CCC[C@@]3(C(=O)OC)[C@@H]2C1=O | . | 9.3µM* | 13µM* | . | 74 | -2%
O=c1[nH]c(=O)c2[nH]c(=S)[nH]c2[nH]1 | . | . | . | . | -13 | 12%
CC(Oc1ccccc1)C(=O)NC1=NCCS1 (stereo not drawn) | 80* | ? | 304% | 38* | 94 | ?
O=C1c2ccccc2OC2(C=Cc3ccccc3O2)N1Cc1ccccc1 (stereo not drawn) | -10 | 4.1µM* | . | -3 | -5 | ?
CCN1CCN(c2ccc(NC(=O)c3ccccc3F)cc2Cl)CC1 | 115* | -13% | 109% | 19* | 176 | ?
COc1cc(OC)cc(C(=O)OCCCOC(=O)c2cc(OC)cc(OC)c2)c1 | -24 | -4% | 5% | 1 | -31 | -20%
COCCOC(=O)C1=C(C)NC(=O)N(C(C)=O)C1c1ccc(Cl)cc1 (stereo not drawn) | 20 | 2.3µM* | ? | -3 | 39 | -4%
O=C(CN1C(=O)NC2(CCCC2)C1=O)OCc1cc(=O)n2cc(Br)ccc2n1 | 67* | 46% | 1% | 48* | -16 | 3%
CCN(CC)S(=O)(=O)c1cc(NC(=O)c2ccc3c(c2)NC(=O)C(C)S3)ccc1C (stereo not drawn) | . | ? | ? | . | -80* | 4µM*
O=C(Nc1cccc(NC(=O)c2ccccc2Cl)c1)c1cccc(Br)c1 | . | . | . | . | 74 | .
COc1ccc2c(c1)OC[C@H]1[C@H]2N2C(=O)CN(Cc3ccc(F)cc3)C(=O)[C@@]2(C)[C@H]1c1ccccc1 | . | ? | ? | . | -5 | ?
CCC(Sc1nc(-c2ccccc2)[nH]c1S(=O)(=O)c1ccc(C)cc1)C(=O)O (stereo not drawn) | . | . | . | . | 6 | .
O=C(NCc1ccccn1)c1ccccc1OCc1ccc(Cl)cc1Cl | . | 15µM* | ? | . | -30 | -22%
COc1ccc(CCNC(=O)CCc2c(C)c3cc4c(C)coc4c(C)c3oc2=O)cc1OC | . | . | . | . | -18 | .
CCc1cc2c(SCC(=O)N3CC(=O)Nc4ccccc43)ncnc2s1 | -7 | ? | ? | -3 | -60* | -25%
c1cc(CN2CCCCC2)cc(OCCCNc2nc3ccccc3s2)c1 | . | 4.8µM* | 13µM* | . | -34 | ?
COc1ccc2c(c1)CCc1c(C(=O)Nc3cnn(Cc4ccc(Cl)cc4Cl)c3)noc1-2 | . | . | . | . | 18 | .

Screening data (PubChem)
